# Measurements: PubChem BioAssay AID1745848 (National Center for Advancing Translational Sciences (NCATS), 2022)
# The whole screen tested about 2,100 compounds, of which about 940 (45%) were called active. Inconclusive results (about 48%) are left out. Calls come from the whole dose curve; as a rule, active = well fitted inhibition curve with a large enough effect; inconclusive = small, poorly fitted or top-dose-only effect; inactive = no such curve, though single readings can be large or run the other way. The set was probably picked from earlier hits. This is one part of the list.
# Assay: Confirmatory qHTS for Inhibitors of ATXN expression; note: nearly all actives have a fitted effect of over 65% in size;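 for activity change, negative = inhibition: 0% = DMSO vehicle wells and -100% = medium-only wells without cells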
# Conditions: ATXN2-luciferase reporter cells, luminescence, 24 h; series mostly up to 11.5 µM; activity change, negative = inhibition: at the top concentration
# In short: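 A titration, incubated 24 h with reporter cells expressing ATXN2-luciferase. Luminescence (SteadyGlo) gives ATXN2 expression, multiplexed GF-AFC fluorescence gives viability; normalised to DMSO and medium-only wells.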
# Potency is the fitted concentration of half-maximal effect.
Compound,Potency,"activity change, negative = inhibition"
Cc1nc(-c2ccc(C(F)(F)F)cc2)sc1C(=O)NN,14.1 µM (active),–
CCN1CCN(c2ccc(S(=O)(=O)N3CCCCC3)cc2NC(=O)c2ccc([N+](=O)[O-])s2)CC1,3.16 µM (active),–
Cn1cc(C(=O)c2ccc(Cl)cc2Cl)cc1C(=O)N/N=C(\N)COc1ccc(Cl)cc1,11.2 µM (active),–
O=C(CSc1ccc2ccccc2n1)N/N=C/c1ccccc1O,14.1 µM (active),–
CCCC(=O)NC(c1ccc(C)cc1)c1ccc2cccnc2c1O (stereo not given),1.58 µM (active),–
CC(C)(CC(=O)N1CCN(c2ccc(Cl)cc2)CC1)CC1=NS(=O)(=O)c2ccccc2N1,2.51 µM (active),–
CCCC(=O)NC(c1ccc(C(C)C)cc1)c1ccc2cccnc2c1O (stereo not given),0.178 µM (active),–
CN(C(=O)c1cnc(N2CCN(c3ncccn3)CC2)c2ccccc12)c1ccc(Cl)cc1,28.2 µM (active),–
COc1ccc(O)c(/C=N/NC(=O)c2ccc(CSc3nc(C)cc(C)n3)cc2)c1,2.82 µM (active),–
COc1ccc(/C=C/C(=O)c2ccc([N+](=O)[O-])o2)cc1OC,7.94 µM (active),–
COc1ccc(CNC(=O)Nc2nc(C(N)Cc3ccc(Cl)cc3)cs2)cc1 (stereo not given),28.2 µM (active),–
CCc1sc(C(=O)Nc2nc(-c3ccccn3)cs2)cc1C,8.91 µM (active),–
Oc1[nH]c2ccc(Br)cc2c1N=NC(=S)N1CCOCC1,0.631 µM (active),–
Cc1cc(C)cc(NC(=O)CSc2nc3[nH]ncc3c(=O)[nH]2)c1,2.51 µM (active),–
CCN1CCN(C2=C(NS(=O)(=O)c3ccc(C)cc3)C(=O)c3ccccc3C2=O)CC1,3.16 µM (active),–
Cc1ccccc1NC(=O)CSc1n[nH]c(-c2ccccn2)n1,14.1 µM (active),–
Cc1cc(C)cc(NC(=O)/C(C#N)=C/c2cn(CC(=O)NCc3ccco3)c3ccccc23)c1,1.78 µM (active),–
O=C(N/N=C/c1cc([N+](=O)[O-])ccc1O)c1cccc2cc[nH]c12,3.16 µM (active),–
Cc1sc2ncnc(NCC(O)c3ccc([N+](=O)[O-])cc3)c2c1C (stereo not given),3.16 µM (active),–
O=C(N/N=C/c1ccc([N+](=O)[O-])o1)c1ccc2c(c1)OCO2,14.1 µM (active),–
S=C(NC1CCCCC1)N1CCOCCOCCN(C(=S)NC2CCCCC2)CCOCCOCC1,3.16 µM (active),–
Cc1c(C(=O)N2c3ccccc3Sc3ccccc32)cccc1[N+](=O)[O-],–,-28.2% [at 57.5 µM] (inactive)
CC(C)CC(=NNC(=O)c1ccncc1)c1cc(Cl)ccc1O,0.708 µM (active),–

Compound,Potency,"activity change, negative = inhibition"
O=C(CCCN1C(=O)/C(=C/c2ccccc2Cl)SC1=S)NNC(=O)c1ccc(Cl)cc1,3.55 µM (active),–
CCc1nc2c(OCCOc3ccc(F)cc3)cccn2c1N(C)C(=O)c1ccco1,–,-22.2% [at 57.5 µM] (inactive)
Oc1c(CN2CCCCC2)ccc2cccnc12,6.31 µM (active),–
CC(C)CC(=O)NC(c1cccs1)c1ccc2cccnc2c1O (stereo not given),0.398 µM (active),–
CCn1c(C)cc(C(=O)CN2C(=O)c3ccccc3S2(=O)=O)c1C,1.26 µM (active),–
COc1ccc(NC(=O)c2cc(-c3cc(Cl)ccc3OC)n[nH]2)cc1OC,0.631 µM (active),–
COc1cc(C#Cc2c(-c3cncn3C)n(C)c3ccc(-c4cnc(OC)nc4)cc23)cc(OC)c1,3.16 µM (active),–
COc1ccccc1C(=O)Nc1nc(-c2ccc(S(=O)(=O)N3CCOCC3)cc2)cs1,3.98 µM (active),–
Cn1c(/C=C/c2cccc([N+](=O)[O-])c2)c([N+](=O)[O-])c(=O)n(C)c1=O,25.1 µM (active),–
CCC(O)(CC)C(=O)N/N=C/c1cc(Br)cc(Br)c1O,17.8 µM (active),–
COc1ccc(/C(C)=N/NC(=O)c2cccc(S(=O)(=O)N3CCCC3)c2)c(O)c1,3.55 µM (active),–
CC[C@@]1(O)C(=O)OCc2c1cc1n(c2=O)Cc2cc3c(CN(C)C)c(O)ccc3nc2-1,–,-84.6% [at 57.5 µM] (inactive)
CCN(CC)c1ccc(/C=N/NC(=O)CNC(=O)C2COc3ccccc3O2)c(O)c1 (stereo not given),0.251 µM (active),–
COc1cc(C=CC(=O)c2cc(OC)c(OC)c(OC)c2)cc(OC)c1OC,8.91 µM (active),–
COC1C=CC=C(C)C(=O)NC2=CC(=O)C(N)=C(CC(C)CC(OC)C(O)C(C)C=C(C)C1OC(N)=O)C2=O (stereo not given),0.282 µM (active),–
Cc1cc(C)n(-c2nc(Nc3ccccc3C(F)(F)F)nc(-n3nc(C)cc3C)n2)n1,3.16 µM (active),–
Cc1cc(C)c(S(=O)(=O)/N=C2\C=C(Nc3ccc(C(=O)O)cc3)C(=O)c3ccccc32)c(C)c1,1.78 µM (active),–
CCc1nc2ccc(C(=O)NCCOc3ccc(OC)cc3)cn2c1N(CCC(C)C)CCN(C)C,3.98 µM (active),–
O=C(CSCc1ccc(Cl)cc1)Nc1cc([N+](=O)[O-])ccc1O,–,-3.54% (inactive)
COc1ccc(-c2nnc(NC(=O)c3ccc(S(=O)(=O)N4COCC4(C)C)cc3)o2)cc1,2.51 µM (active),–
O=c1c2c(nc3c(-c4ccc(Cl)cc4)c[nH]n13)CCCC2,1.26 µM (active),–
Cc1[nH]n(-c2ccccc2)c(=O)c1C=Nc1cccc2cccnc12,1.78 µM (active),–
CCn1c2ccccc2c2cc(/C=N/NC(=O)c3ccncc3)ccc21,1.41 µM (active),–

Compound,Potency,"activity change, negative = inhibition"
CC1CCN(Cc2c(C(=O)N/N=C/c3ccccc3O)nnn2-c2nonc2N)CC1,1.78 µM (active),–
COc1cc(OC)c(OC)cc1/C=C1\CC(C)C/C(=C\c2cc(OC)c(OC)cc2OC)C1=O (stereo not given),14.1 µM (active),–
Cn1nccc1C(=O)N1CCCC(C(=O)c2cccc3ccccc23)C1 (stereo not given),–,-6.41% [at 57.5 µM] (inactive)
COc1ccccc1/C=C\C(=O)NCC(=O)N/N=C/c1cccc(OC)c1O,12.6 µM (active),–
Clc1ccc(C[n+]2cc(-c3ccccc3)n3c2CCCCC3)c(Cl)c1,15.8 µM (active),–
CCCCC(=O)NC(c1ccc(OC)c(OC)c1)c1ccc2cccnc2c1O (stereo not given),2.82 µM (active),–
CCOc1cc(C=C(C(=O)OC)C(=O)OC)ccc1OCc1ccc([N+](=O)[O-])cc1,25.1 µM (active),–
Cc1ccc(C)n1-c1ccc(C(=O)N2CCC(C(N)=O)CC2)cc1,–,0.758% (inactive)
CNc1ccc(Br)cc(C(=O)/C=C/c2ccc3c(c2)OCO3)c1=O,–,7.11% (inactive)
CCn1c2ccccc2c2cc(/C=N/NC(=O)c3ccccc3)ccc21,3.16 µM (active),–
Oc1ccccc1C(Nc1nccs1)c1ccc2cccnc2c1O (stereo not given),2.82 µM (active),–
CSCc1nnc(NC(=O)c2ccc(S(=O)(=O)N3CCCCC3C)cc2)o1 (stereo not given),20 µM (active),–
O=C1c2ccccc2NC(c2ccc(-c3cccc([N+](=O)[O-])c3)o2)N1O (stereo not given),15.8 µM (active),–
CCCCC(=O)NC(c1ccc(Cl)cc1)c1ccc2cccnc2c1O (stereo not given),1.41 µM (active),–
O=C(Nc1ccccc1C(=O)Nc1nnc(C(F)(F)F)s1)c1ccccc1,1.78 µM (active),–
C[C@@H]1ON(C)[C@H]2C[C@H]3c4[nH]c5ccc(-c6ccc7c(c6)OCO7)cc5c4CCN3C(=O)[C@@H]12,15.8 µM (active),–
Cc1cnc(NC(=O)CN2CCN(c3ccccn3)CC2)s1,5.62 µM (active),–
CCc1ccc(-c2csc(NC(=O)C3CC(=O)N(c4ccc5c(c4)OCCO5)C3)n2)cc1 (stereo not given),11.2 µM (active),–
CCc1ccc(NC(=O)COc2ccc(/C=C(/C#N)c3nc4ccccc4[nH]3)cc2OC)cc1,3.55 µM (active),–
Cc1onc(-c2ccccc2)c1C(=O)Nc1ccc(S(=O)(=O)NC(C)(C)C)cc1,–,-20.4% [at 57.5 µM] (inactive)
Cc1cc(C)c2nc(NNC(=O)c3ccc(S(=O)(=O)N4CC(C)CC(C)C4)cc3)sc2c1 (stereo not given),3.55 µM (active),–
Cc1nc2ccccc2c(=O)n1/N=C/c1c(O)ccc2oc3c(c12)CCCC3,15.8 µM (active),–
CCCC(NCC(O)COc1ccc(-c2ccccc2)cc1)c1ccccc1 (stereo not given),25.1 µM (active),–

Compound,Potency,"activity change, negative = inhibition"
COc1ccc(-c2cc(C3CCN(c4ccc(C(C)=O)cc4[N+](=O)[O-])CC3)[nH]n2)cc1,15.8 µM (active),–
COC(=O)[C@H]1C[C@H](OC(=O)NC2CC2)[C@@]2(O)CN(S(=O)(=O)c3ccc(C)cc3)CC2[C@H]1C(=O)OC (stereo not given in full),–,11.1% (inactive)
OCCN1CCN(C(=S)c2ccc(-c3ccccc3)cc2)CC1,1.78 µM (active),–
CN(CC(=O)Nc1cccc(F)c1)CC(=O)Nc1cccc2ccccc12,–,-23.6% [at 57.5 µM] (inactive)
CN(C)CCNc1ncnc2c1sc1nc(N3CCCC3)c3c(c12)CC(C)(C)OC3,25.1 µM (active),–
Cc1ccc(C)c(NC(=O)c2ccccc2NS(=O)(=O)c2cc([N+](=O)[O-])ccc2C)c1,2.51 µM (active),–
O=C(N/N=C\c1cc(Br)ccc1O)c1ccc(S(=O)(=O)N2CCCCC2)cc1,0.794 µM (active),–
CC(C)(C)S(=O)(=O)/C(C#N)=N/Nc1ccc(Cl)cc1,20 µM (active),–
CC(C)[C@H](CO)Nc1nc(NCc2ccc(S(N)(=O)=O)cc2)c2ncn(C(C)C)c2n1,2 µM (active),–
C=CCc1cccc(/C=N/NC(=O)CNc2ccccc2)c1O,2.82 µM (active),–
CC(C)(C)c1ccc(CC(=O)N2CCC2(C)C(=O)Nc2cnc3ccccc3c2)cc1 (stereo not given),–,-28.3% (inactive)
Cc1ccc(S(=O)(=O)NCC(=O)N/N=C/c2ccccc2O)cc1,3.16 µM (active),–
Cc1ccc2cc(C3C(C#N)=C(N)Oc4c3ccc3cccnc43)c(=O)[nH]c2c1 (stereo not given),6.31 µM (active),–
Cc1sc2nc(CN3CCCC3)nc(N3CCC(C(N)=O)CC3)c2c1C,–,-14.9% [at 57.5 µM] (inactive)
CC1(C(=O)N/N=C/c2ccc([N+](=O)[O-])o2)CC1(Br)Br (stereo not given),22.4 µM (active),–
O=[N+]([O-])c1ccccc1S(=O)(=O)Nc1cccc2cccnc12,10 µM (active),–
CCN(CC)CCNC(=O)C1CCN(S(=O)(=O)c2c(C)noc2/C=C/c2ccccc2F)CC1,3.16 µM (active),–
Cn1c(/C=C/c2ccc(Cl)cc2Cl)c([N+](=O)[O-])c(=O)n(C)c1=O,11.2 µM (active),–
C(=N\Nc1ccc2nncn2n1)/c1ccccn1,17.8 µM (active),–
O=C(Nc1cccc2c1CCCC2)c1cc([N+](=O)[O-])ccc1Cl,15.8 µM (active),–
C/C(=N\NC(=O)Cc1ccc(Cl)cc1)c1ccccc1O,14.1 µM (active),–
